Bioassay records deposited in PubChem by National Center for Advancing Translational Sciences (NCATS).
IL1B secr inh = inflammasome signaling inhibition, IL-1 beta readout; THP-1 LPS/ATP IL-1B secretion, AlphaLISA, 16 h; hits give low values; activity change, % at 57.5 µM; 4.7% of 360,000 active; AID 743279; in the data active = activity change below about -50%; inconclusive = mostly about -30% to -49%; note: % is set by controls: 0 for no effect and ±100 for the full control effect
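THP-1 cells pretreated 1 hr with compounds (up to 57.5 uM final), then stimulated with LPS (250 ng/mL final) plus ATP (1.25 mM final); secreted IL-1B measured by AlphaLISA after 16 hr, decreased signal indicating inhibition.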
ATXN2 expr inh = reduces ATXN2 reporter expression in HEK-293 cells; Potency, µM (doses to about 57 µM), for inactives: at the highest dose activity change, negative = inhibition, usual class: inhibitors; 0.72% of 360,000 active; HEK-293 ATXN2-luciferase reporter, luminescence, 24 h; AID 1745845; note: potency is the fitted concentration of half-maximal effect; % is set by controls: 0 for no effect and ±100 for the full control effect; nearly all actives have a fitted effect of over 55% in size
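qHTS (up to 57 uM final) was run with 24 h compound exposure of reporter cells at 37 °C. Each well was multiplexed: SteadyGlo luminescence measured ATXN2-luciferase expression after a fluorogenic Gly-Phe-AFC viability readout (25 uM final).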
PINK1 expr mod = PINK1 expression modulation. PINK1 immunofluorescence, high-content cytometry, 24 h. Potency, µM (series often up to 76.6 µM), for the others: top-dose activation (PINK1 increase), hits mostly activators. 0.2% of 410,000 active; active = well fitted activation curve with a large enough effect; inconclusive = small, poorly fitted or top-dose-only effect; cell line not stated here; note: potency is the fitted concentration of half-maximal effect; % of control where 0% means no effect; nearly all actives have a fitted effect of over 65% in size
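Cells are seeded, rested 12 hours, then given compound at five concentrations or DMSO for 24 hours. After fixation, blocking and antibody staining, PINK1 amount and mitochondrial localization are scored; CCCP serves as control.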
MCF10A rereplic = induces DNA re-replication in MCF 10a normal breast cells; Potency, µM (doses to about 46.1 µM), inactives show at the highest dose activity, positive = re-replication, usual class: activators; MCF 10A DNA re-replication, Hoechst nuclear intensity, 48 h; 2.9% of 350,000 active; AID 624296; note: potency is the fitted concentration of half-maximal effect; % of control where 0% means no effect; nearly all actives have a fitted effect of over 50% in size
ATXN viability = reduces viability in counter-screen for ATXN expression inhibitors | 0.49% of 400,000 active | Potency, µM (doses to about 56.7 µM), most hits filed as cytotoxic | S2 cells (HEK-293 line with an ATXN2-luciferase reporter) viability, CellTiter-Fluor protease fluorescence, 24 h; note: potency is the fitted concentration of half-maximal effect; nearly all actives have a fitted effect of over 40% in size
SW480 rereplic = induces DNA re-replication in SW480 colon adenocarcinoma cells; SW480 DNA re-replication, Hoechst DNA content imaging, 48 h; Potency, µM (doses to about 46.1 µM), without a hit: at the top dose re-replication activation, hits mostly activators; 1.8% of 340,000 active; AID 624297; note: potency is the fitted concentration of half-maximal effect; % of control where 0% means no effect; nearly all actives have a fitted effect of over 55% in size
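Per well, 250 cells were exposed to pinned compound for 48 hr. Nuclear DNA was visualised with Hoechst (40 min, 37 C) and total object intensity recorded by fluorescence scanning.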
The depositor's hits bear a star; i = inactive; ? = inconclusive; . = not tested or not shown; [ ] = another dose, or the depositor's remark. This is a sample that favours compounds with a hit; in the whole collection about 7.1% have one here. Unless noted, calls come from the whole dose curve; as a rule, active = well fitted curve in the direction sought with a large enough effect; inconclusive = small, poorly fitted or top-dose-only effect, or another doubt; inactive = no such curve, though single readings can be large; an effect the other way counts as inactive or inconclusive.

SMILES | IL1B secr inh | ATXN2 expr inh | PINK1 expr mod | MCF10A rereplic | ATXN viability | SW480 rereplic
O=C1COc2ccc(-c3csc(=Nc4ccc(OC(F)F)cc4)n3CC3CCCO3)cc2N1 (configuration not stated) | -65* | -34% | -2%[38.3 µM] | 16µM* | i | ?
O=C(O)c1cccc2c1C(=O)c1ccccc1-2 | . | 10% | 0% | -14% | i | -9%
C[C@H](CO)N1C[C@H](C)[C@@H](CN(C)S(=O)(=O)c2ccc(F)cc2)Oc2c(NC(=O)Nc3ccc(C(F)(F)F)cc3)cccc2C1=O | -51* | ? | ? | ? | . | -36%[9.22 µM]
CC(=O)O[C@@H]1CC2C3CCc4cc(OC(=O)c5ccccc5)ccc4C3CCC2(C)[C@H]1OC(C)=O (some centres not stated) | . | 8% | . | . | i | .
CO[C@H]1[C@H](NC(=O)c2cccc(F)c2)c2ccccc2C12CCN(Cc1ccco1)CC2 | . | . | 0% | . | i | .
CCc1ccc(NC(=O)CSc2nc(NS(=O)(=O)c3ccccc3)cc(=O)[nH]2)cc1 | -55* | -4% | 9% | 14% | i | 2%
O=C(Nc1ccccc1-c1ccccc1)c1ccc(Cl)c([N+](=O)[O-])c1 | -100* | 11% | -2% | 9.2µM* | i | -3%
CCC(=O)O[C@]1(C(=O)CO)CC[C@H]2[C@@H]3CCC4=CC(=O)CC[C@]4(C)[C@@H]3CC[C@@]21C | . | 4% | . | . | . | .
O=C1c2cccc3cccc(c23)C(=O)N1CC1CCN(CC(O)COc2ccc3ccccc3c2)CC1 (configuration not stated) | -95* | ? | -1% | ? | i | ?
O=C(NCCc1ccccc1F)c1ccc2c(c1)OCCO2 | -8 | 0.56µM* | 1% | 1% | ? | -1%
O=C(c1ccccc1)c1ccc(-n2cnnc2)c([N+](=O)[O-])c1 | -78* | -6% | 3% | 1% | i | -4%
Cc1cc(C)c(C(=O)c2ccccc2C(=O)O)c(C)c1 | -1 | -6% | 1% | . | i | .
CSC1=NC(C)(C)C=C(/C=C/c2ccc(Cl)cc2Cl)N1 | -105* | -30% | -2% | ? | ? | 15µM*
COCc1c(C(=O)N2CCN(C3CCCC3)CC2)cnn1-c1ncc2c(n1)-c1ccccc1CCC2 | . | . | 0% | . | i | .
CC(C)N1C(=O)/C(=C\c2nc3ccccc3c(=O)n2-c2ccccc2)c2ccccc21 | -106* | ? | -3% | ? | ? | 2.9µM*
COc1cccc(CNC(=O)CSc2ncc(S(=O)(=O)c3ccc(C)c(Cl)c3)c(=O)[nH]2)c1 | . | 2% | -1% | . | i | .
OCC1(CCOc2ccccc2)CCN(CC2=Cc3cc(Cl)ccc3OC2)CC1 | -93* | ? | -3% | ? | i | ?
CC1CCN(C(=S)c2ccc3c(c2)OCO3)CC1 | -13 | 4% | ? | -9% | i | -10%
Cc1cccc(C)c1NC(=O)CN(C)c1ccc(C(F)(F)F)cn1 | -6 | . | 1% | 1% | i | 12µM*
Cc1ccc(Cl)cc1Nc1nn2c(=O)c3ccc(C(=O)NCc4ccc(F)cc4)cc3nc2s1 | . | . | 0% | . | . | .
CN(C)CCC(O)(c1ccccc1)c1ccccc1Cl (configuration not stated) | -25 | 1% | -2% | -1% | i | -4%
CCOC(=O)c1c(NC(=O)CN2C(=O)NC3(CCCCC3C)C2=O)sc(C)c1C (configuration not stated) | 2 | 6% | -1% | ? | ? | 0%
O=C(Nc1ccc2c(c1)OCO2)c1cc(-c2ccc(O)cc2)on1 | -11 | 11% | 0% | 10µM* | i | ?
COC(=O)c1cccc(C(=O)NCc2nc(-c3cccc(NC(=O)c4ccoc4C)c3)oc2C)c1 | . | . | 3% | . | . | .
COc1ccc(OC)c(C2C3=C(COC3=O)Nc3cc4c(cc32)OCO4)c1 (configuration not stated) | 50 | -13% | 7% | 0.26µM* | ? | 0.15µM*
SMILES | IL1B secr inh | ATXN2 expr inh | PINK1 expr mod | MCF10A rereplic | ATXN viability | SW480 rereplic
CC(C)Nc1nc(NCCO)nc2ccccc12 | 88 | -8% | 0% | . | ? | .
O=C(Oc1c(-c2ccccc2)c(=O)n2c3c(cccc13)CC2)c1ccc(F)cc1 | 44 | 14% | 0% | 26µM* | i | -6%
Cc1ccc(NC(=O)c2cnc(N3CCN(c4ccccn4)CC3)c3ccccc23)c(Br)c1 | -28 | ? | 2% | 18µM* | i | ?
CCSc1nnc(NC(=O)c2cccc(S(=O)(=O)N(C)c3ccc(C)cc3)c2)s1 | 0 | -2% | 1% | ? | i | 18µM*
O=[N+]([O-])c1ccc(Cc2ccccn2)cc1 | 25 | 1% | 0% | 1% | i | -8%
c1ccc(CNc2nc3ccccc3n2CCN2CCOCC2)nc1 | 12 | 5% | -3%[38.3 µM] | 23µM* | i | ?
CCN(c1ccccc1)S(=O)(=O)c1ccc(Cl)c(NC(=O)CN(C)C2CCN(C)CC2)c1 | -55* | -18% | 1% | ? | i | ?
Cc1ccc(NC2=CC(=O)CC(C)(C)C2)c(N)c1 | -3 | 5% | -1% | 6% | i | -4%
CCOC(=O)c1c(NC(=O)CN2C(=O)NC3(CCCCCC3)C2=O)sc(C)c1-c1ccc(C)cc1 | -9 | -15% | 9% | ? | i | -1%
COc1ccc(C2C(C(C)=O)=C(O)C(=O)N2c2nc3ccccc3s2)cc1OC (configuration not stated) | 0 | -16% | 2% | 2.3µM* | i | ?
COc1ccc(-c2nc3ccccn3c2Nc2ccccc2C)cc1 | . | . | 0% | . | . | .
Cn1cc(CN2CCC(n3nccc3NC(=O)c3ccccc3Cl)CC2)c2ccccc21 | -82* | ? | -2% | ? | ? | ?
CCC(c1nnc(SCC(=O)NCCc2ccc(OC)c(OC)c2)n1Cc1ccccc1)N(C)C (configuration not stated) | -21 | -21% | 3% | 0.65µM* | i | -5%
COc1cccc(CNc2nc(NC(C)C)nc3ccsc23)c1OC | -81* | -32% | 20% | . | ? | .
